Laboratory results published in the supplement of paper PMC8975748.
Where a name gives a salt, the structure may show the parent alone.

tested on: Saccharomyces cerevisiae BY4741 SeMeCo community; assay: z-score of subpopulation abundance vs DMSO median, subpopulation auxotrophic for UM; higher = larger share of this subpopulation than in DMSO controls; details: 10 µM; 24 h; SM minimal medium; subpopulation (auxotrophy): UM
Protocol: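 Fluorescent four-plasmid SeMeCo (self-establishing metabolically cooperating S. cerevisiae BY4741 community; plasmids pH-mRuby2, pL-mWasabi, pU-eCFP, pM-TagRFP657) was grown 24 h in minimal SM medium with each Selleck FDA-approved drug at 10 µM in 384-well plates. Cells were fixed and imaged by high-content confocal microscopy. For each auxotrophic subpopulation (and the prototroph), a z-score gives the deviation from the DMSO vehicle-control population median.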

Row | Compound | z-score of subpopulation abundance
1 | O=C(Cn1cnnn1)N[C@@H]1C(=O)N2C(C(=O)O)=C(CSc3nncs3)CS[C@H]12 [Ceftezole] | -0.37
2 | COCC1=C(C(=O)OC(C)OC(=O)OC(C)C)N2C(=O)[C@@H](NC(=O)/C(=N\OC)c3csc(N)n3)[C@H]2SC1 (stereo not given in full) [Cefpodoxime proxetil] | 0.01
3 | NC[C@@H]1O[C@H](O[C@H]2[C@@H](O)[C@H](O[C@@H]3[C@@H](O)[C@H](N)C[C@H](N)[C@H]3O[C@H]3O[C@H](CO)[C@@H](O)[C@H](O)[C@H]3N)O[C@@H]2CO)[C@H](N)[C@@H](O)[C@@H]1O [Paromomycin Sulfate] | -0.2
4 | Cc1ccccc1C(OCCN(C)C)c1ccccc1 (stereo not given) [Orphenadrine Citrate] | 0.14
5 | CCn1cc(C(=O)O)c(=O)c2cc(F)c(N3CCNCC3)nc21 [Enoxacin Sesquihydrate] | 1.24
6 | COc1cccc(CCc2ccccc2OCC(CN(C)C)OC(=O)CCC(=O)O)c1 (stereo not given) [Sarpogrelate hydrochloride] | 0.14
7 | COc1c(N2C[C@@H]3CCCN[C@@H]3C2)c(F)cc2c(=O)c(C(=O)O)cn(C3CC3)c12 [Moxifloxacin HCl] | -0.68
8 | CC1(C)S[C@@H]2[C@H](NC(=O)COc3ccccc3)C(=O)N2[C@H]1C(=O)O [Penicillin V potassium salt] | 0.57
9 | CO[C@@H]1[C@H](OC(=O)/C=C/C=C/C=C/C=C/C(=O)O)CC[C@]2(CO2)[C@H]1[C@@]1(C)O[C@@H]1CC=C(C)C [Fumagillin] | 0.11
10 | CN(C)CC(c1ccc(O)cc1)C1(O)CCCCC1 (stereo not given) [Desvenlafaxine] | -0.37
11 | O=C1CCc2cc(OCCCCc3nnnn3C3CCCCC3)ccc2N1 [Cilostazol] | -0.9
12 | CC1(C)S[C@@H]2[C@H](NC(=O)[C@H](N)c3ccccc3)C(=O)N2[C@H]1C(=O)OCOC(=O)[C@@H]1N2C(=O)C[C@H]2S(=O)(=O)C1(C)C [Sultamicillin] | 0.83
13 | C[C@@H]1[C@H](O)[C@@H](C)/C=C/C=C/C=C/C=C/C=C/C=C/C=C/[C@H](O[C@@H]2O[C@H](C)[C@@H](O)[C@H](N)[C@@H]2O)C[C@@H]2O[C@](O)(C[C@@H](O)C[C@@H](O)[C@H](O)CC[C@@H](O)C[C@@H](O)CC(=O)O[C@H]1C)C[C@H](O)[C@H]2C(=O)O [Amphotericin B] | 29.4
14 | O=c1[nH]cc(F)c(=O)[nH]1 [Fluorouracil (5-Fluoracil, 5-FU)] | 2.82
15 | CCCSc1ccc2[nH]c(NC(=O)OC)nc2c1 [Albendazole] | 0.26
16 | COc1ccnc(C[S+]([O-])c2nc3cc(OC(F)F)ccc3[nH]2)c1OC (stereo not given) [Pantoprazole] | -0.26
17 | Nc1nc(O)c2ncn(CCC(CO)CO)c2n1 [Penciclovir] | 0.66
18 | CC[C@H](c1ccc(O)cc1)[C@@H](CC)c1ccc(O)cc1 [Hexestrol] | -0.86
19 | CC/C(=C(/CC)c1ccc(O)cc1)c1ccc(O)cc1 [Diethylstilbestrol] | -1.59
20 | COc1ccc(C(Cl)=C(c2ccc(OC)cc2)c2ccc(OC)cc2)cc1 [Chlorotrianisene] | 0.15

Row | Compound | z-score of subpopulation abundance
21 | Nc1ccc(S(=O)(=O)Nc2ncccn2)cc1 [Sulfadiazine] | -0.04
22 | CCN[C@@H]1C[C@H](N)[C@@H](O[C@H]2OC(CN)=CC[C@H]2N)[C@H](O)[C@H]1O[C@H]1OC[C@](C)(O)[C@H](NC)[C@H]1O [Netilmicin Sulfate] | 0.17
23 | Clc1ccc2c(N3CCN(CCCN4CCN(c5ccnc6cc(Cl)ccc56)CC4)CC3)ccnc2c1 [Piperaquine phosphate] | 0.36
24 | Cc1nnc(NS(=O)(=O)c2ccc(N)cc2)s1 [Sulfamethizole] | -0.65
25 | O=C(O)c1cn(-c2ccc(F)cc2)c2cc(N3CCNCC3)c(F)cc2c1=O [Sarafloxacin HCl] | 0.84
26 | OCCOc1ccc(/C(=C(/CCCl)c2ccccc2)c2ccccc2)cc1 [Ospemifene] | -0.91
27 | CC1(C)S[C@@H]2[C@H](NC(=O)[C@H](N)c3ccc(O)cc3)C(=O)N2[C@H]1C(=O)O [Amoxicillin Sodium] | -0.03
28 | NC(=O)C(c1ccccc1)(c1ccccc1)[C@@H]1CCN(CCc2ccc3c(c2)CCO3)C1 [Darifenacin HBr] | 0.53
29 | CN[C@@H]1[C@@H](O[C@H]2O[C@H](CO)[C@@H](N)[C@H](O)[C@H]2O)OC2C[C@@H](N)[C@@H](O[C@H]3[C@H](O)[C@@H](O)[C@H](N)C[C@@H]3N)OC2[C@@H]1O (stereo not given in full) [Apramycin Sulfate] | 0.56
30 | Cc1onc(-c2c(Cl)cccc2Cl)c1C(=O)N[C@@H]1C(=O)N2[C@@H]1SC(C)(C)[C@@H]2C(=O)O [Dicloxacillin Sodium] | -0.45
31 | CC(C)C(=O)c1c(C(C)C)nn2ccccc12 [Ibudilast] | 1.06
32 | CNS(=O)(=O)CCc1ccc2[nH]cc(C3CCN(C)CC3)c2c1 [Naratriptan HCl] | 0.23
33 | CCN(CC)CC#CCOC(=O)C(O)(c1ccccc1)C1CCCCC1 (stereo not given) [Oxybutynin] | -0.47
34 | C=C[C@]1(C)C[C@@H](OC(=O)CS[C@@H]2C[C@H]3CC[C@@H](C2)N3C)[C@]2(C)[C@H](C)CC[C@]3(CCC(=O)[C@H]32)[C@@H](C)[C@@H]1O [Retapamulin] | 0.21
35 | COc1cc2c(cc1OC)C(=O)C(CC1CCN(Cc3ccccc3)CC1)C2 (stereo not given) [Donepezil HCl] | -0.48
36 | CCCCCOc1ccc(-c2cc(-c3ccc(C(=O)N[C@H]4C[C@@H](O)[C@@H](O)NC(=O)[C@@H]5[C@@H](O)[C@@H](C)CN5C(=O)[C@H]([C@H](O)CC(N)=O)NC(=O)[C@H]([C@H](O)[C@@H](O)c5ccc(O)c(OS(=O)(=O)O)c5)NC(=O)[C@@H]5C[C@@H](O)CN5C(=O)[C@H]([C@@H](C)O)NC4=O)cc3)no2)cc1 [Micafungin Sodium] | 1.81
37 | C[C@H]1c2cccc(O)c2C(O)=C2C(=O)[C@]3(O)C(O)=C(C(N)=O)C(=O)[C@@H](N(C)C)[C@@H]3[C@@H](O)[C@@H]21 [Doxycycline] | -1.44
38 | CSCC1CN(/N=C/c2ccc([N+](=O)[O-])o2)C(=O)O1 (stereo not given) [Nifuratel] | -7.21
39 | CC(C)COc1ccc(CNC(=O)N(Cc2ccc(F)cc2)C2CCN(C)CC2)cc1 [Pimavanserin] | -0.58
40 | N=C(N)NC(=N)N1CCOCC1 [Moroxydine HCl] | 0.37
